This is one part of a sample in which hits are shown more often than they occur.
AmpC inh detg: qHTS Inhibitors of AmpC Beta-Lactamase (assay with detergent); P00811; AmpC hydrolysis of nitrocefin, absorbance 480 nm, 0.01% Triton; Potency, µM (doses to about 114 µM), inactives show top-dose activity change, negative = inhibition, most hits filed as inhibitors; 0.041% of 370,000 active; AID 485294, 2010;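 note: potency is the fitted concentration of half-maximal effect; 0% = no-compound wells and -100% = no-enzyme wells; nearly all actives have a fitted effect of over 25% in size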
Target sequence (P00811 whole entry, looked up): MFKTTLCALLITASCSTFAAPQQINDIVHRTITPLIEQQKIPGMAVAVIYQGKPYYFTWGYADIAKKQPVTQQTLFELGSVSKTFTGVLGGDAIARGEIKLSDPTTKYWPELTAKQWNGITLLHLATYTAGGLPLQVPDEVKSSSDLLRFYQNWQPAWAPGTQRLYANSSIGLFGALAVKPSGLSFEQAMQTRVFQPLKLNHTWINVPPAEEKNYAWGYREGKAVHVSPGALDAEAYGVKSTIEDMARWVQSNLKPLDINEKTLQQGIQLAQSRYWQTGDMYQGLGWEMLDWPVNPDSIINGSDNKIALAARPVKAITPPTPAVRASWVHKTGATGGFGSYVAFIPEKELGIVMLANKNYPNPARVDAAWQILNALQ
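20 mM phosphate pH 7.0 + 0.01% (detergent screen) or 0.0001% Triton X-100; 5.3 nM AmpC reagent; cpd preinc 15 min RT; nitrocefin (800 uM stock) to start; A480 q20 s × 4 min; Activity was normalised to no-enzyme and no-compound control wells.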
AmpC inh no detg: qHTS Inhibitors of AmpC Beta-Lactamase (assay without detergent) | P00811 | 0.52% of 330,000 active | AmpC nitrocefin hydrolysis, absorbance 480 nm, 0.0001% Triton | Potency, µM (series often up to 57.1 µM), inactives show top-dose activity change, negative = inhibition, actives largely listed as inhibitors;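 note: potency is the fitted concentration of half-maximal effect; plate controls were no compound for no effect and no enzyme for full effect; nearly all actives have a fitted effect of over 20% in size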
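20 mM phosphate pH 7.0 + 0.01% (detergent screen) or 0.0001% Triton X-100; 5.3 nM AmpC reagent; cpd preinc 15 min RT; nitrocefin (800 uM stock) to start; A480 q20 s × 4 min; Activity was normalised to no-enzyme and no-compound control wells.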
SARS PLP yeast: qHTS of Yeast-based Assay for SARS-CoV PLP; S. cerevisiae expressing SARS-CoV PLpro, growth rescue; Potency, µM (doses to about 32.9 µM), for inactives: at the highest dose activity, positive = growth rescue, usual class: activators; 0.19% of 330,000 active; AID 485353, 2010; calls by dose curve; note: potency is the fitted concentration of half-maximal effect; 0% is about no effect; nearly all actives have a fitted effect of over 55% in size
Shiga toxin inh: A qHTS for Small Molecule Inhibitors of Shiga Toxin | Vero cells, Shiga toxin protein synthesis inhibition reporter | inhibition, % at 38.7 µM | 9.2% of 290,000 active | AID 2315, 2010; in the data active = inhibition mostly above about 28%, no sharp cut-off; inactive = mostly below about 43%; note: 0% is about no effect
AMA1-RON2 inh: qHTS for Inhibitors of AMA1-RON; Towards Development of Antimalarial Drug Lead: Primary Screen. AlphaScreen AMA1-biotinylated RON2 peptide binding. Potency, µM (top dose mostly 58.2 µM), inactives show at the highest dose activity change, negative = inhibition, usual class: inhibitors. 0.2% of 360,000 active. Plasmodium falciparum AMA1 (3D7) - RON2 peptide interaction;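 note: potency is the fitted concentration of half-maximal effect; 0% = vehicle wells and -100% = peptide control; nearly all actives have a fitted effect of over 45% in size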
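AMA1 (3D7) with his tag at 25 nM final met compounds first, then biotinylated RON2 peptide at 25 nM; detection used donor plus acceptor beads, 10 µg/mL apiece, read by AlphaScreen after 30 min at room temperature.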
CHX counter: Cycloheximide Counterscreen for Small Molecule Inhibitors of Shiga Toxin. 12% of 300,000 active. max response, %. cell reporter, cycloheximide protein synthesis inhibition counterscreen; in the data active = max response mostly above about 13%, no sharp cut-off; inactive = mostly below about 14%; note: read at 38.3 µM for the half of the compounds with a filed dose; 0% is about no effect
* hit, by the source's call; [ ] = remark or other dose. Unless noted, calls come from the whole dose curve; as a rule, active = well fitted curve in the direction sought with a large enough effect; inconclusive = small, poorly fitted or top-dose-only effect, or another doubt; inactive = no such curve, though single readings can be large; an effect the other way counts as inactive or inconclusive.

Results for COc1cc(CCC(=O)Nc2cnc3ccccc3c2)cc(OC)c1OC ?
AmpC inh detg: 3.3%; AmpC inh no detg: 21.2%; SARS PLP yeast: -0.8%; Shiga toxin inh: -4.3; AMA1-RON2 inh: 2.0%; CHX counter: 5.2

What do the screens show for `COc1ccc(NC(=O)CSCC(=O)Nc2nnc(CC(C)C)s2)cc1`?
AmpC inh detg: -0.6%; AmpC inh no detg: 17.5%; SARS PLP yeast: 0.9%; AMA1-RON2 inh: 2.0%

Results for O=C(N/N=C(\c1ccccc1)c1ccccn1)c1cccc([N+](=O)[O-])c1 ?
AmpC inh detg: 8.4%; AmpC inh no detg: -29.1%; SARS PLP yeast: -19.6%; Shiga toxin inh: -4.5; AMA1-RON2 inh: -2.0%; CHX counter: 4.9

Results for Cc1ccc(-n2c(SCC(=O)NCC3CCCO3)nc3n[nH]c(C)c3c2=N)cc1Cl (centres undefined) ?
AmpC inh detg: 0.7%; AmpC inh no detg: 200.8%; SARS PLP yeast: 2.1%; Shiga toxin inh: -5.0; AMA1-RON2 inh: 3.5%; CHX counter: 1.6

How did O=C(CC1Sc2ccccc2NC1=O)Nc1cccc(-c2nnc3n2CCCCC3)c1 (centres undefined) do in these assays?
AmpC inh detg: -18.5%; AmpC inh no detg: -11.3%; SARS PLP yeast: 3.3%; Shiga toxin inh: 96.5*; AMA1-RON2 inh: 15.9%; CHX counter: 13.0

How did O=C(/C(N=Nc1cccc([N+](=O)[O-])c1)=C(/O)c1ccc(Br)cc1)C(F)(F)F do in these assays?
AmpC inh detg: 6.9%; AmpC inh no detg: -52.0%; SARS PLP yeast: -3.8%; Shiga toxin inh: 85.7*; CHX counter: 21.6*

How did CC(C)CNS(=O)(=O)c1ccc(C(=O)Nc2ccc3c(c2)OCCO3)cc1 do in these assays?
AmpC inh detg: 1.9%; AmpC inh no detg: -16.3%; SARS PLP yeast: 0.6%; Shiga toxin inh: 96.7*; AMA1-RON2 inh: 0.8%; CHX counter: 54.1*

What do the screens show for `c1ccc(-c2nc3c([nH]2)CCc2nonc2-3)cc1`?
AmpC inh detg: -12.1%; AmpC inh no detg: -12.6%; SARS PLP yeast: 2.0%; Shiga toxin inh: 77.9*; AMA1-RON2 inh: -21.2%; CHX counter: 30.7*

How did CCCn1nnc(NC(=O)c2cccnc2Cl)n1 do in these assays?
AmpC inh detg: -0.2%; AmpC inh no detg: -8.9%; SARS PLP yeast: 27.1%; Shiga toxin inh: -1.3; AMA1-RON2 inh: -6.7%; CHX counter: -3.7

How did CC(=O)c1ccc2noc(-c3cccc(F)c3)c2c1 do in these assays?
AmpC inh detg: -10.0%; AmpC inh no detg: -8.8%; SARS PLP yeast: 0.8%; Shiga toxin inh: 6.9; AMA1-RON2 inh: -3.8%; CHX counter: -0.4

How did Cc1cc(C(=O)N/N=C2\CCCC(=O)C2)c(C)n1-c1ccccc1 do in these assays?
AmpC inh detg: -3.8%; AmpC inh no detg: -6.7%; SARS PLP yeast: 12.2%; Shiga toxin inh: 30.3*; AMA1-RON2 inh: 32.5%; CHX counter: 16.7*

What do the screens show for `CN(C)C(=O)COc1ccc2ccc(=O)oc2c1`?
AmpC inh detg: -6.3%; AmpC inh no detg: -25.1%; SARS PLP yeast: 5.0%; Shiga toxin inh: 13.2; AMA1-RON2 inh: -0.7%; CHX counter: 1.3

How did COc1ccccc1Nc1nc2ccc(C)cc2cc1C#N do in these assays?
AmpC inh detg: -9.1%; AmpC inh no detg: -17.1%; SARS PLP yeast: -3.6%; Shiga toxin inh: 17.1; AMA1-RON2 inh: 16.6%; CHX counter: -1.8

Results for CN(CC(=O)NC1CCCCCC1)S(=O)(=O)c1cnc[nH]1 ?
AmpC inh detg: 0.5%; AmpC inh no detg: -2.2%; SARS PLP yeast: 3.8%; Shiga toxin inh: 1.9; AMA1-RON2 inh: -4.7%; CHX counter: -1.6

How did CCc1cccc(C)c1Nc1nn2c(=O)c3ccccc3nc2s1 do in these assays?
AmpC inh detg: 1.8%

What do the screens show for `O=C(Nc1ccc(F)cc1F)N1CCCCCC1`?
AmpC inh detg: inconclusive; AmpC inh no detg: -16.2%; SARS PLP yeast: 8.8%; Shiga toxin inh: 22.6; AMA1-RON2 inh: -0.1%; CHX counter: 26.9*

What do the screens show for `O=c1ncn(-c2cccc(F)c2)c2ncccc12`?
AmpC inh detg: -12.5%; AmpC inh no detg: 1.0%; SARS PLP yeast: 8.7%; Shiga toxin inh: 2.7; AMA1-RON2 inh: 16.8%; CHX counter: 14.1*

Results for O=C(O)[C@H]1CCCC[C@H]1C(=O)Nc1ccc(Nc2ccccc2)cc1 ?
AmpC inh detg: -5.8%; AmpC inh no detg: -25.4%; SARS PLP yeast: -12.1%; Shiga toxin inh: 12.5; AMA1-RON2 inh: -6.7%; CHX counter: -2.5

What do the screens show for `Cc1ccc(-n2c(SCC(=O)N3CCc4ccccc43)nc3c([nH]c4ccccc43)c2=O)cc1`?
AmpC inh detg: 0.0%

What do the screens show for `COc1ccc(-c2nc(C#N)c(NCc3ccccc3Cl)o2)cc1`?
AmpC inh detg: -4.8%; Shiga toxin inh: 11.2; AMA1-RON2 inh: -16.5%; CHX counter: 21.1

Results for N#Cc1ccc(C=NN2CCCCCC2)cc1 ?
AMA1-RON2 inh: 28.2µM*

How did CCN(CC)c1ccc(CNc2nc3ccccc3n2CCN2CCCCC2)cc1 do in these assays?
AmpC inh detg: -12.9%; AmpC inh no detg: -4.6%[2.29 µM]; SARS PLP yeast: -1.3%; Shiga toxin inh: 27.6; AMA1-RON2 inh: inconclusive; CHX counter: 2.4

What do the screens show for `CCOC(=O)N1CCc2c(sc3c2c(=O)n(-c2ccccc2C(F)(F)F)c(=O)n3Cc2ccccc2C)C1`?
AmpC inh detg: -5.2%

What do the screens show for `COc1ccc(CNC(=O)CN(c2ccc(C)cc2)S(=O)(=O)c2c(C)noc2C)cc1`?
AmpC inh detg: -1.1%; AmpC inh no detg: 2.5%; SARS PLP yeast: -10.1%; Shiga toxin inh: -2.4; AMA1-RON2 inh: 6.0%; CHX counter: -4.7

What do the screens show for `COc1cc(Cl)ccc1OCc1cc(C(=O)N2C[C@]3(C)C[C@H]2CC(C)(C)C3)no1`?
AmpC inh detg: 3.0%; AmpC inh no detg: 48.4%; SARS PLP yeast: -11.8%; Shiga toxin inh: 111.0*; AMA1-RON2 inh: -21.6%; CHX counter: 71.6*

How did CCNc1nc(Cl)nc(NC2CCCCC2)n1 do in these assays?
AmpC inh detg: inconclusive; AmpC inh no detg: -47.9%; SARS PLP yeast: 1.2%; AMA1-RON2 inh: -13.5%; CHX counter: 21.3*

What do the screens show for `COc1ccc(-c2csc(N(C)C(=O)c3ccco3)n2)cc1`?
AmpC inh detg: inconclusive; AmpC inh no detg: -15.1%; SARS PLP yeast: -1.2%; AMA1-RON2 inh: -14.3%; CHX counter: 36.9*

Screening data from PubChem BioAssay.
